A short description of assay [1]: NCI Yeast Anticancer Drug Screen. Data for the rad50 strain (AID 155).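 Note: 0% = growth of vehicle-only cultures of the same strain.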 As to conditions: S. cerevisiae rad50 strain growth inhibition; at 50.0 µM; active compounds read high. Put shortly: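 Vehicle-treated cultures provide the reference for the growth inhibition reported for compound-exposed, repair-deficient yeast.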
Assay [2] can be described thus: NCI Yeast Anticancer Drug Screen. Data for the mec2-1 strain (AID 157). Particulars: S. cerevisiae mec2-1 strain, at 50.0 µM, active compounds read high. In outline: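 Mutant yeast (mec2-1) grown with compound; growth inhibition relative to vehicle control reported.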
Assay [3] can be described thus: NCI Yeast Anticancer Drug Screen. Data for the sgs1 mgt1 strain (AID 161).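 Note: 0% = growth of cultures given vehicle only.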 Particulars: S. cerevisiae sgs1 mgt1 strain, at 50.0 µM, active compounds read high. Put shortly:
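Compounds are added to genetically altered yeast, and growth is compared with cultures given vehicle alone to give percent inhibition.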

Assay [4] in a line: NCI Yeast Anticancer Drug Screen. Data for the cln2 rad14 strain (AID 165).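 Note: 0% = growth equal to vehicle treated cultures.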 As to conditions: S. cerevisiae cln2 rad14 strain, at 50.0 µM, active compounds read high. Put shortly: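 Readout is yeast growth inhibition versus vehicle-treated controls, using a strain with cln2 and rad14 alterations exposed to compound.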
A short description of assay [5]: NCI Yeast Anticancer Drug Screen. Data for the bub3 strain (AID 167). Particulars: S. cerevisiae bub3 mutant strain, at 50.0 µM, active compounds read high. Put shortly: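 Mutant yeast screening strain plus compound; vehicle-treated cultures serve as the 0% inhibition reference.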
Assay [6] in a line: NCI Yeast Anticancer Drug Screen. Data for the mlh1 rad18 strain (AID 175). Particulars: S. cerevisiae mlh1 rad18 strain growth inhibition; at 50.0 µM; active compounds read high. In outline:
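Genetically defined yeast (DNA repair-deficient) exposed to compounds; growth inhibition determined relative to vehicle.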

About 79,000 compounds went through this panel and 15% of them were active in at least one assay; those are over-represented in the sample as a whole. Unmarked numbers belong to inactive results. Calls of active or inactive are those of the source. Cut-off read from the data, not from the text of the source: active = growth inhibition above about 70%; inactive = the rest.

Take `Cc1[nH]ccc2c3ccc(=O)cc3n(S(=O)(=O)O)c12`: the growth inhibition in assay [1] was 10.7%; in assay [2], -8.3%; in assay [3] it was -1.45%; in assay [4] it was 18.4%; in assay [5], 16.8%; in assay [6], -7.25%.

Turning to `CC1=C2N3C[C@@H](n4c(=O)n(C)c(=O)n43)C23CCC1n1c(=O)n(C)c(=O)n13`, the growth inhibition in assay [1] was -7.1%; in assay [2], -0.85%; in assay [3], 17.9%; in assay [4], 7%; in assay [5], -7.9%; in assay [6], -9.95%.

On to `O=C1OC(c2ccccc2)=N/C1=C\c1ccco1`, for which the growth inhibition in assay [1] is -2.95%; in assay [2] it was -19.3%; in assay [3], -24.4%; in assay [4] it was 19.6%; in assay [5], -22.2%; in assay [6], 23.6%.

For `CCOC(=O)CC1C(O)C(=O)N(C)C1c1ccccc1` (stereo unspecified), the growth inhibition was 21% in assay [1]; -8.05% in assay [2]; 1.75% in assay [3]; 42.3% in assay [4]; 9% in assay [5]; -50.4% in assay [6].

On to `COc1ccc(C(C)(C)C#N)cc1`, for which the growth inhibition in assay [1] was -20.7%; in assay [2] it was 13.6%; in assay [3], -5.95%; in assay [4], -12.8%; in assay [5], -10.6%; in assay [6], 31.6%.

For `O=[N+]([O-])c1cccnc1Oc1cccc(C(F)(F)F)c1`, the growth inhibition is -16.8% in assay [1]; 21.9% in assay [2]; 14.4% in assay [3]; -7.95% in assay [4]; -16.1% in assay [5]; 1.15% in assay [6].

Regarding `CCCOc1ccc(OCC(=O)c2ccccc2)cc1`, the growth inhibition in assay [1] is -23.9%; in assay [2], -32.5%; in assay [3], 25.8%; in assay [4], 5.3%; in assay [5] it was 61.5%; in assay [6], 8%.

For `CCOC(=O)C1C/C(C)=C(/C)SCCCS1` (stereo unspecified), the growth inhibition in assay [1] is 18.8%; in assay [2], 3.2%; in assay [3], -5.5%; in assay [4], 21.1%; in assay [5] it was 5.05%; in assay [6], -67.2%.

With `COc1cc(=O)cc2n(c1=O)CCC2`, the growth inhibition is -8.45% in assay [1]; -5.05% in assay [2]; -13.2% in assay [3]; -28% in assay [4]; 8.5% in assay [5]; -2.25% in assay [6].

For the compound `Cc1cc(Br)c(NC(=S)SCc2ccc(Cl)cc2)cc1C`, the growth inhibition is 88.2% (active) in assay [1]; 80% (active) in assay [2]; 82.6% (active) in assay [3]; 63.5% in assay [4]; 80% (active) in assay [5]; 95.8% (active) in assay [6].

On to `CC(=O)OCC(OC(C)=O)C(OC(C)=O)C(C=NN(C(C)=O)S(=O)(=O)c1ccc(/C=C2\NC(=O)NC2=O)cc1)OC(C)=O` (stereo unspecified), for which the growth inhibition is -4.6% in assay [1]; -30.9% in assay [2]; -17.9% in assay [3]; 14% in assay [4]; -17.8% in assay [5]; -7.15% in assay [6].

For the compound `CN(C)c1ccc(/C=N\NC(=S)Nc2ccc3cn[nH]c3c2)cc1`, the growth inhibition in assay [1] was 20.9%; in assay [2], -10.9%; in assay [3] it was -1.15%; in assay [4] it was 8.1%; in assay [5], 23.3%; in assay [6], -9.5%.

With `CC1OC(OC2C(OC3C[C@@]4(C)C(C[C@H](O)[C@H]5[C@H](C6(C)CCC(C(C)(C)O)O6)CCC54C)[C@]4(C)CC[C@@H](O)C(C)(C)C34)OC(CO)C(O)C2O)C(O)C(O)C1O` (stereo partly specified) (tested in a mixture with another compound), the growth inhibition in assay [1] was -7.6%; in assay [2] it was -20.1%; in assay [3] it was -3.45%; in assay [4], -26.7%; in assay [5] it was -8.5%; in assay [6] it was -72.5%.

`Oc1ccccc1CN1CCOCC1`: the growth inhibition was 22.4% in assay [1]; 9.3% in assay [2]; 26.9% in assay [3]; 13.8% in assay [4]; -7.2% in assay [5]; 28.5% in assay [6].

Consider `CCOC(=O)c1ccc(NCCCNc2ccc(C(=O)OCC)cc2)cc1`, for which the growth inhibition is -8.05% in assay [1]; 13.8% in assay [2]; 1.45% in assay [3]; 0.35% in assay [4]; 4.7% in assay [5]; 9.5% in assay [6].

Consider `Cc1ccccc1/C=N\N=C\c1ccco1`, for which the growth inhibition was -0.5% in assay [1]; -6.5% in assay [2]; -5.25% in assay [3]; -10.7% in assay [4]; 18.1% in assay [5]; 44.6% in assay [6].

As for `COC(=O)C(C)CN1CCCCC1` (stereo unspecified), the growth inhibition was 20.1% in assay [1]; 6.2% in assay [2]; 22.1% in assay [3]; -6.45% in assay [4]; 31.9% in assay [5]; 19.9% in assay [6].

Turning to `CC1(O)CCC(C(C)(C)C)CC1` (stereo unspecified), the growth inhibition in assay [1] is 22.6%; in assay [2], 12.3%; in assay [3], -1.2%; in assay [4], 2.05%; in assay [5] it was 2.95%; in assay [6], 11.1%.

As for `Cc1ccc(S(=O)(=O)OCC2=C(COS(=O)(=O)c3ccc(C)cc3)C3c4ccccc4C2c2ccccc23)cc1`, the growth inhibition in assay [1] is 31.3%; in assay [2], 5.35%; in assay [3], 1.55%; in assay [4] it was -27.8%; in assay [5] it was -1.35%; in assay [6], 4.8%.

For `CC(=O)c1ccc2ccccc2c1O`, the growth inhibition in assay [1] is 2.6%; in assay [2], -11.7%; in assay [3], -25.5%; in assay [4], -11.1%; in assay [5] it was -3%; in assay [6], -5.45%.

`CSCSCC(CO)NC(=O)/C(C)=C\c1c(C)[nH]c(=O)[nH]c1=O` (stereo unspecified): the growth inhibition in assay [1] was -3.35%; in assay [2], -2%; in assay [3] it was -2.35%; in assay [4] it was -7%; in assay [5] it was 8.4%; in assay [6] it was -13.1%.

Values taken from PubChem BioAssay (NCI).
